Reference: PubChem BioAssay AID1508600 (Functional Genomics Laboratory (NCATS/FGL), 2020)
In all, about 53,000 sequences went through this assay and about 3,700 (7%) were called active. This is one part of a sample in which actives are shown more often than they occur.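 The calls were made as follows: active = gene knockdowns whose robust z-score for IL-1 alpha signal is at least 2 or at most -2, so actives lie on both sides; inactive = the rest.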

assay: Components of the Cytosolic LPS Sensing Pathway: Gene Identification via Genome-wide siRNA Screen; settings: RAW264.7 macrophages, IL-1a HTRF, actives lie on both sides, screened at 100 nM (by protocol), cells primed 5 h with Pam3CSK4 first;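 also: robust z of the log signal after scaling to non-targeting control siRNA wells of the plate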
Procedure, shortened: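 Three distinct siRNAs per gene were tested singly at 100 nM in RAW264.7 macrophages. Following Pam3CSK4 priming and 24 hour LipidA transfection, IL-1a secretion was read by HTRF.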

Q: Which z-score does the source give for GGGAGGAAGUGGAAGUUCUTT against Tsc22d1 here?
A: 0.488 (inactive)

Q: Which z-score does the source give for GCCAUGAAGCUAAAUAAUCTT against Optn here?
A: -1.31 (inactive)

Q: With GGAAAAAAUCACAUUGACUTT against H2ac6 as the sequence, how does the z-score read?
A: -0.835 (inactive)

Q: Which z-score does the source give for GGACAAAGAAUCCAAAAUATT against Etv6 here?
A: 2.25 (active)

Q: Which z-score does the source give for GCCUACUCCCAAGAGGAAATT against Gprc5a here?
A: 2.32 (active)

Q: Which z-score does the source give for GGUUAUUACCCAGUUCACGTT against Pramel1 here?
A: -0.668 (inactive)

Q: For GGGUGAUUGAUCACUACUUTT against Olfr279, which z-score is on record?
A: 0.784 (inactive)

Q: For GGCUUUAGGUAGUAGUCUCTT against Kansl2, which z-score is on record?
A: -2.9 (active)

Q: For CUCCGACCAUACUGGAAGATT against Arpp21, which z-score is on record?
A: -0.406 (inactive)

Q: For GCCCAAAAAGGAAUUAAUUTT against Pak3, which z-score is on record?
A: -0.176 (inactive)

Q: For GGUUACAGAAGAAUUAGAATT against Ift57, which z-score is on record?
A: 9.9e-05 (inactive)

Q: For GGCACAAGAUUAUUUAAGUTT against Tmem68, which z-score is on record?
A: 0.362 (inactive)

Q: With CCCUAGUUUAUCUCCGGAUTT against Lhx1 as the sequence, how does the z-score read?
A: 1.15 (inactive)

Q: Which z-score does the source give for GGUAGAAUACGUGUUCCUGTT against Cacna1f here?
A: 2.79 (active)

Q: With CCCUAUCAACUGAUCUUUUTT against Scml2 as the sequence, how does the z-score read?
A: -0.732 (inactive)

Q: With UUUACCUUGUCACCGUCUUTT against Olfr1029 as the sequence, how does the z-score read?
A: 1.03 (inactive)

Q: For CCAAGUCUACCUCUAUUUUTT against Pbsn, which z-score is on record?
A: 1.77 (inactive)

Q: Which z-score does the source give for GGUCAUUGAUCUCAGCAACTT against Optc here?
A: -0.427 (inactive)

Q: With GGAUAAACCCUACGUUCUATT against Slc44a4 as the sequence, how does the z-score read?
A: 0.658 (inactive)

Q: With CGAGCUUCGGAGGAAGUGATT against Zc3hav1l as the sequence, how does the z-score read?
A: -0.743 (inactive)

Q: For GCCUUGAUCCUACUGUAACTT against Amigo3, which z-score is on record?
A: 2.12 (active)

Q: Which z-score does the source give for GGCUGAAAAACUCAAUUAUTT against Boll here?
A: -0.813 (inactive)

Q: With GCAUCUCACUUUUGACCUATT against Retreg2 as the sequence, how does the z-score read?
A: 0.928 (inactive)

Q: Which z-score does the source give for GGUGCAGAAUGCAAUGGAUTT against Ing3 here?
A: 2.51 (active)

Q: Which z-score does the source give for GGUCGUGUUCGAGCAAACCTT against Tpi1 here?
A: -0.725 (inactive)

Q: Which z-score does the source give for GGACAUUUUUAUGCACAAUTT against Il1rl2 here?
A: 1.76 (inactive)

Q: For CCAGUGAUCAGUUUUAACGTT against Adamts20, which z-score is on record?
A: 0.184 (inactive)

Q: For CCUUACCCAGCAAUAAAAATT against Thegl, which z-score is on record?
A: 0.379 (inactive)

Q: Which z-score does the source give for CCUUAAAAACUCGAGUAAATT against Gla here?
A: 0.384 (inactive)

Q: With GGACUUCUCUGUGAAGAUGTT against Ctsf as the sequence, how does the z-score read?
A: -0.129 (inactive)

Q: Which z-score does the source give for GGAGGAUAAGGAUACAGUATT against Cspg5 here?
A: 2.27 (active)

Q: Which z-score does the source give for CCGCUCACUUCUUGAAUAUTT against Rnf125 here?
A: 0.388 (inactive)

Q: With GGCUGCAUUACCCAGCUUATT against Olfr853 as the sequence, how does the z-score read?
A: 0.719 (inactive)

Q: For GCAACAUUAGGAUUUAUAGTT against Gask1b, which z-score is on record?
A: 0.0376 (inactive)

Q: With GCAGACAAUAUCUCUGAAUTT against Olfr459 as the sequence, how does the z-score read?
A: -0.942 (inactive)

Q: With GGAACAACUCCUGUUCCCATT against Obscn as the sequence, how does the z-score read?
A: 1.85 (inactive)

Q: Which z-score does the source give for GGGACGUGUUAAAAAGGGCTT against Cldn5 here?
A: 0.0829 (inactive)

Q: With CCCACUGGUGUACGUGAUCTT against Bdkrb2 as the sequence, how does the z-score read?
A: 2.21 (active)

Q: Which z-score does the source give for GGAUUGUCAGCCAAGAAACTT against Uba7 here?
A: -0.085 (inactive)

Q: Which z-score does the source give for GGAGUCUCUGAAGAAAACATT against Hus1 here?
A: -0.596 (inactive)

Q: Which z-score does the source give for GCCUAUUCACCAAAUCACATT against Frrs1 here?
A: 0.408 (inactive)

Q: Which z-score does the source give for GGAACCAAAAGCCUGGCGATT against Pkd1l3 here?
A: -1.68 (inactive)

Q: Which z-score does the source give for CCUCAUUCGAUACAUCUGUTT against Ints3 here?
A: 0.319 (inactive)

Q: Which z-score does the source give for CGCUAGCUUAUUUUCCGCCTT against Slc49a4 here?
A: 1.1 (inactive)

Q: Which z-score does the source give for GCAUGCUUUCUGAAUACAATT against Cdk8 here?
A: 2.17 (active)

Q: For GGAACAAGUAAAAUUCGUCTT against Tssk2, which z-score is on record?
A: 1.71 (inactive)

Q: Which z-score does the source give for GCCACUGUUGUGUAAACUATT against Rap2a here?
A: 2.01 (active)

Q: For CCUGGUAACCUGCUAAAAGTT against Gm5124, which z-score is on record?
A: 1.24 (inactive)

Q: Which z-score does the source give for GGCUCAGCUCAUGAACGACTT against Acvr2b here?
A: -0.00307 (inactive)

Q: Which z-score does the source give for GGAGAUUUAAACAGCUAGGTT against Gmip here?
A: -0.418 (inactive)

Q: With GGUUUCAUUUGGAUUUGCATT against Glyr1 as the sequence, how does the z-score read?
A: 0.491 (inactive)

Q: For GGCCGCAUACUGAUGAAAGTT against Scgn, which z-score is on record?
A: -0.395 (inactive)

Q: With GGAAUUUGAAACUUACGGCTT against Oc90 as the sequence, how does the z-score read?
A: 0.379 (inactive)

Q: For GGAGAUGAAAUCUACAAAUTT against Igfbp1, which z-score is on record?
A: -0.592 (inactive)

Q: Which z-score does the source give for CCGGAGUUAUACCGUAAGATT against Plaur here?
A: -0.671 (inactive)

Q: For GGAAUCACAAGGUAUUUUCTT against Spo11, which z-score is on record?
A: -0.237 (inactive)

Q: With CCGAAGCUUUAUCUUCUAUTT against Pkd2 as the sequence, how does the z-score read?
A: -0.719 (inactive)

Q: Which z-score does the source give for “CGCCGGAAGUUCUACCACUTT against Tmem205” here?
A: 0.223 (inactive)

Q: Which z-score does the source give for GCUAUGCAGAGGAGUAUGCTT against Duoxa1 here?
A: 3.03 (active)

Q: For GGAUCCUGAAAUCAAAACUTT against Mbl1, which z-score is on record?
A: -0.316 (inactive)

Q: With GCGCUUCCAAUAACAAAAATT against 1700123L14Rik as the sequence, how does the z-score read?
A: -2.19 (active)

Q: Which z-score does the source give for GGUGACUUGCUUUAGAAAATT against Tnfaip8l1 here?
A: 0.184 (inactive)

Q: With GGACCAGCUAAAUAUUAGUTT against Rgs2 as the sequence, how does the z-score read?
A: -0.315 (inactive)

Q: With GGAUCGCUUAGUCUCAUGATT against Inip as the sequence, how does the z-score read?
A: -0.493 (inactive)

Q: With GGAUUCCACAAUUUUUGUATT against Ncoa6 as the sequence, how does the z-score read?
A: -0.399 (inactive)

Q: For GGAGAAGAAGAACAGGACATT against Rnf186, which z-score is on record?
A: 2.35 (active)

Q: Which z-score does the source give for GGUACAGGAAACUCAAAUATT against Lrrc4 here?
A: 0.318 (inactive)

Q: For GGCAACUGCCUUUACCAUATT against Tceanc2, which z-score is on record?
A: 1.67 (inactive)

Q: Which z-score does the source give for CCAAAGUUUUAUCAGUUUGTT against Gpr87 here?
A: 0.653 (inactive)

Q: With GCCGUGAUGCCUAAAAUGCTT against Olfr543 as the sequence, how does the z-score read?
A: -0.306 (inactive)

Q: Which z-score does the source give for GGAAAAGGCCGAUUUCGUGTT against Dixdc1 here?
A: 0.556 (inactive)

Q: With GGAACUGAGCCAAGAAGCUTT against Prox2 as the sequence, how does the z-score read?
A: -2.16 (active)

Q: With GGAAAAGCAAGAGGAAAGATT against Ifnb1 as the sequence, how does the z-score read?
A: 2.39 (active)

Q: Which z-score does the source give for GGCCAGAACUACGAAGCCATT against Capn12 here?
A: 0.981 (inactive)

Q: For GGAAGAUGAACUUCGUACCTT against Slc4a2, which z-score is on record?
A: -0.438 (inactive)

Q: With GCUCAGAAUAUCACAUCAATT against Ppm1b as the sequence, how does the z-score read?
A: -1.59 (inactive)

Q: For GGAAGUCAACCGAGUCUUCTT against Sp140, which z-score is on record?
A: 0.011 (inactive)

Q: With GGUUGAACAUAAGCACAAUTT against Cdkn2aip as the sequence, how does the z-score read?
A: -0.42 (inactive)

Q: For GGAAAGGAACAUAUUUGACTT against Gss, which z-score is on record?
A: 0.0774 (inactive)

Q: For GAUAAAAUCGGACUGAUAATT against Olfr1079, which z-score is on record?
A: 0.837 (inactive)

Q: With CGAAGGGAUUGAUUUGACUTT against Kars as the sequence, how does the z-score read?
A: -0.324 (inactive)

Q: Which z-score does the source give for GGAAAAUGUGAAACAGCUATT against Dhx40 here?
A: -0.873 (inactive)

Q: For GAAAUCAGAAGAAAUGAAGTT against Phgr1, which z-score is on record?
A: -0.451 (inactive)

Q: For GGUUGAUCGUGUCAUGUAGTT against Poc1b, which z-score is on record?
A: 0.0595 (inactive)

Q: With GGAACUAUACCAAAGGCAATT against Cfap65 as the sequence, how does the z-score read?
A: -0.198 (inactive)

Q: With GGUGCAAACUAAAAAUCUUTT against Enc1 as the sequence, how does the z-score read?
A: 2.73 (active)

Q: For GGUGGAAGAAGAAAUUGUCTT against Tpd52l2, which z-score is on record?
A: -2 (active)

Q: With GCAGACAGUAAAUUGGUAATT against Mab21l3 as the sequence, how does the z-score read?
A: 0.915 (inactive)

Q: For CCAUUAUUCUAGUGUCCUATT against Olfr1368, which z-score is on record?
A: -0.753 (inactive)

Q: With GGAGGCAUUCGCAUAGACGTT against Tra2a as the sequence, how does the z-score read?
A: 1.68 (inactive)

Q: Which z-score does the source give for GGGCUCUAACAUCUUAUACTT against Tbc1d31 here?
A: 1.54 (inactive)

Q: With GGCACUGAUAAGAAGUACCTT against Dnah1 as the sequence, how does the z-score read?
A: 0.772 (inactive)

Q: With GGUUAUCCAGAGAGAAGGATT against Asxl2 as the sequence, how does the z-score read?
A: 0.399 (inactive)

Q: With GGCAUUAGAGCAGAGUCGUTT against Trmu as the sequence, how does the z-score read?
A: -1.29 (inactive)

Q: For GGUAAUGAGCAGAUGAAGCTT against Sgta, which z-score is on record?
A: 0.622 (inactive)

Q: For GGCGCAAUGCUCAUGUGAATT against Gzmc, which z-score is on record?
A: -0.54 (inactive)

Q: With GGACCAGACAGGAAGUAUUTT against Snx20 as the sequence, how does the z-score read?
A: 2.3 (active)

Q: For GGAGAGCAAGGAGAACCAATT against Itga7, which z-score is on record?
A: 1.35 (inactive)

Q: Which z-score does the source give for GGGAGCAAAUGUAAUUUAUTT against Tbpl1 here?
A: 0.842 (inactive)

Q: For GCAGUGAACCGUAUUGGACTT against Ncam1, which z-score is on record?
A: 0.406 (inactive)

Q: With CCUAUAAAUGUCCUUAGUCTT against Ccdc115 as the sequence, how does the z-score read?
A: 0.127 (inactive)

Q: Which z-score does the source give for GGACUUGGAGUUUCGUAAATT against Lmnb1 here?
A: 2.92 (active)

Q: For GGAAAACUUUAGCUACAAATT against Ppp4r4, which z-score is on record?
A: -0.231 (inactive)

Q: For GCUGACCUUCAUUCAUAUATT against Vmn1r27, which z-score is on record?
A: -2.06 (active)

Q: With GGGCCUUCAAAAAACUGCCTT against Eva1b as the sequence, how does the z-score read?
A: 1.75 (inactive)

Q: For GGUCUUGGUCCCUGAGAAATT against Ddit4l, which z-score is on record?
A: 0.23 (inactive)

Q: With CCUACGACUUCUACUACAUTT against Chst8 as the sequence, how does the z-score read?
A: 1.69 (inactive)

Q: With GGUUGUGAAACGAUGCCCUTT against Trp63 as the sequence, how does the z-score read?
A: -0.512 (inactive)
